# The supplement of paper PMC9135407
# Structures can show the parent of a compound that is named as a salt.
# System: primary human hepatic stellate cells (donor 1)
# Assay: PSMB2 reference mRNA level vs DMSO (fold); higher = more PSMB2 expression
# Conditions: 48 h
# Protocol: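 Secondary qRT-PCR screen in primary human HSCs (donor 1), 384-well plates, with compounds dispensed in quadruplicate and incubated for 48 h. Cells-to-CT lysates were used for multiplexed TaqMan qPCR of ACTA2 or COL1A1 with PSMB2 as reference. Fold changes versus DMSO come from a linear model (Ct_gene ~ Ct_PSMB2 + plate + chemical). A hit is defined as COL1A1 and ACTA2 FC <0.5 (FDR <0.05) with PSMB2 between 0.2 and 2.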
row,Compound,PSMB2 reference mRNA level
1,CN1CCC(=C2c3ccccc3C=Cc3ccccc32)CC1 [Cyproheptadine] (33.3333 µM),0.904
2,CN1CCN(C2=Cc3ccccc3Oc3ccc(Cl)cc32)CC1 (33.3333 µM),0.977
3,CCN(CC)CCOc1ccc(Cc2ccccc2)cc1 [DPPE fumarate] (33.3333 µM),0.798
4,Cc1cc(C(=O)Nc2cc(Nc3ccc4c(/C=C/c5ccccn5)n[nH]c4c3)ccc2F)n(C)n1 (33.3333 µM),0.985
5,"NC(N)=NC(=O)c1nc(Cl)c(N2CCCCCC2)nc1N [5-(N,N-hexamethylene)amiloride] (33.3333 µM)",0.641
6,CC#CCOC(=O)c1c(C)nc2sc3c(c2c1N)CCC(O)C3 (stereo not given) (33.3333 µM),0.434
7,Cc1cc(Nc2cc(N3CCN(C)CC3)nc(/C=C/c3ccccc3)n2)n[nH]1 (11.1 µM),0.122
8,CCNC(=O)c1noc(-c2cc(C(C)C)c(O)cc2O)c1-c1ccc(CN2CCOCC2)cc1 (11.1 µM),1.72
9,CCCCCCCCCCCCCCCCn1cc[n+](Cc2ccccc2)c1C (11.1 µM),0.00468
10,C#C[C@]1(O)CC[C@H]2[C@@H]3CCC4=Cc5oncc5C[C@]4(C)[C@H]3CC[C@@]21C [Danazol] (33.3333 µM),0.993
11,CCN(CC)CCNC(=O)c1c(C)[nH]c(/C=C2\C(=O)Nc3ccc(F)cc32)c1C (6.66667 µM),2.81
12,Cc1nc2ccc(-n3ncc(C(=O)c4cc5ccccc5[nH]4)c3N)cc2[nH]1 (33.3333 µM),0.324
13,CSc1ccc2c(c1)C(N1CCN(C)CC1)Cc1ccccc1S2 (stereo not given) [Methiothepin maleate] (33.3333 µM),0.000808
14,NC1(c2ccc(-c3nc4ccn5c(=O)[nH]nc5c4cc3-c3ccccc3)cc2)CCC1 (11.1 µM),3.72
15,CN1CCC(Nc2ncc3ncnc(Nc4ccc(F)c(Cl)c4)c3n2)CC1 [BIBX 1382 dihydrochloride] (33.3333 µM),0.0502
16,Cc1cnc(-c2cnc(NCCNc3ccc(C#N)cn3)nc2-c2ccc(Cl)cc2Cl)[nH]1 (33.3333 µM),2.78
17,C[C@@H]1CN(CCCn2c3ccccc3c3ccccc32)C[C@H](C)N1 [Rimcazole dihydrochloride] (33.3333 µM),0.0107
18,C#CC1(O)CC[C@H]2[C@@H]3CCC4=CC(=O)CC[C@@H]4[C@H]3CC[C@@]21CC (stereo not given in full) [Norgestrel] (21.3333 µM),1.14
19,Clc1ccccc1CNCC1CCC(CNCc2ccccc2Cl)CC1 (stereo not given) (33.3333 µM),0.138
20,CC(C)(C)c1cc(NC(=O)Nc2ccc(-c3cn4c(n3)sc3cc(OCCN5CCOCC5)ccc34)cc2)no1 [Quizartinib  (AC220)] (11.1 µM),2.12

row,Compound,PSMB2 reference mRNA level
1,CCN1CCC(n2cc(CNc3cc(Cl)c4ncc(C#N)c(Nc5ccc(F)c(Cl)c5)c4c3)nn2)CC1 (33.3333 µM),0.0139
2,C[C@@H](Oc1cc(-c2cnn(C3CCNCC3)c2)cnc1N)c1c(Cl)ccc(F)c1Cl (11.1 µM),0.805
3,"O=S(=O)(NCCNC/C=C/c1ccc(Br)cc1)c1cccc2cnccc12 [H-89, Dihydrochloride] (11.1 µM)",1.02
4,Cc1nc(Nc2ncc(C(=O)Nc3c(C)cccc3Cl)s2)cc(N2CCN(CCO)CC2)n1 (33.3333 µM),1.6
5,C[C@]12CC[C@H](O)CC1=CC[C@@H]1[C@@H]2CC[C@]2(C)C(n3cnc4ccccc43)=CC[C@@H]12 [Galeterone] (33.3333 µM),0.0945
6,O=C1NCN(c2ccccc2)C12CCN(CCCC(c1ccc(F)cc1)c1ccc(F)cc1)CC2 [Fluspirilene] (14.0333 µM),1.38
7,Cn1cc(CNCC2CCN(c3ncc(C(=O)NO)cn3)CC2)c2ccccc21 [Quisinostat] (33.3333 µM),0.103
8,CNCCC(Oc1ccc(C(F)(F)F)cc1)c1ccccc1 (stereo not given) [Fluoxetine hydrochloride] (33.3333 µM),0.204
9,CCC/C=C\C=C/C(=O)N[C@@H](CC(N)=O)C(=O)NC(CC(N)=O)C(=O)N[C@@H](C(=O)N[C@H](CCCN)C(=O)N[C@@H](C(=O)N[C@@H](C(=O)N[C@@H](C(=O)N[C@H](C(=O)N[C@@H](Cc1ccccc1)C(=O)N[C@H](CCCN)C(=O)NC(C(=O)N[C@H](C(=O)NC(C(=O)NCC(=O)N[C@@H](CC(C)C)C(=O)N[C@H](C)C(=O)NC(C(=O)O)C1CCC(O)C(Cl)C1)C1CCC(O)CC1)[C@H](C)O)C1CCC(O)CC1)[C@H](C)O)C1CCC(O)CC1)C1CCC(O)CC1)[C@H](C)O)C1CCC(O)CC1 (stereo not given in full) (33.3333 µM),0.369
10,CN(C)CCCCC(=O)Nc1ccc(NC(=S)NC(=O)c2ccc(C(C)(C)C)cc2)cc1 [Tenovin-6] (33.3333 µM),0.000996
11,O=C(Nc1ncc(SCCN2CCCC2)s1)[C@]1(c2ccc(S(=O)(=O)C3CC3)cc2)C[C@H]1C1CCCCC1 (11.1 µM),0.35
12,Cc1cccc(Nc2nc(-c3ccncc3)cs2)c1 (11.1 µM),1.45
13,CC(C)NCCCn1c(Sc2cc3c(cc2I)OCO3)nc2c(N)ncnc21 (33.3333 µM),0.581
14,N=C(N)SCCc1ccc(OCc2ccc([N+](=O)[O-])cc2)cc1 [KB-R7943 mesylate] (33.3333 µM),0.61
15,CCCCc1oc2ccccc2c1C(=O)c1cc(I)c(OCCN(CC)CC)c(I)c1 (33.3333 µM),0.537
16,O=C(c1ccc(/C=C/c2n[nH]c3ccccc23)cc1)N1CCNCC1 (33.3333 µM),0.0479
17,NC[C@@H]1O[C@H](C23CC4CC(CC(C4)C2)C3)Cc2c1ccc(O)c2O (33.3333 µM),0.00124
18,CN1CCCN(C(c2ccccc2)c2ccc(Cl)cc2)CC1 (stereo not given) [Homochlorcyclizine dihydrochloride] (33.3333 µM),1.19
19,CS(=O)(=O)CCNCc1ccc(-c2ccc3ncnc(Nc4ccc(OCc5cccc(F)c5)c(Cl)c4)c3c2)o1 (6.66667 µM),1.27
20,CNCc1ccc(C)c(NC(=O)c2ccc(Nc3nc(-c4ccccc4)c4ccccc4n3)cc2)c1 (33.3333 µM),0.000816
